SUMO HTRF inh = inhibitors of in vitro SUMOylation cascade, primary screen, biochemical, HTRF, uHTS | AID 2006, 2009 | hit rate 0.36% among 290,000 | inhibition, % at 35 µM | HTRF SUMOylation assay, SAE1/SAE2 + UBC9; in the data active means inhibition above about 50%, passing the limit was not always enough
Target sequence (P63279 whole entry, looked up): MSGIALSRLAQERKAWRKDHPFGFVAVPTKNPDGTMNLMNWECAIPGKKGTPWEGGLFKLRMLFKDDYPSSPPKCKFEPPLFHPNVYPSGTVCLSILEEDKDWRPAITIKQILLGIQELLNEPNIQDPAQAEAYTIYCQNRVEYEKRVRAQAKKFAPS
NadD inh = inhibitors of S. aureus NadD, primary screen, biochemical, colorimetric, uHTS; Nicotinate-nucleotide adenylyltransferase NadD (Staphylococcus aureus N315); purified NadD enzyme, colorimetric absorbance read-out; inhibition, % at 20 µM; hit rate 0.78% among 360,000; AID 602399, 2012; in the data active means inhibition above about 26%
p-CIP stab down = p/CIP-EGFP fusion destabilizers, primary screen, fluorescence, F442A cells. hit rate 0.01% among 290,000. AID 1984, 2009. decrease of EGFP signal, % at 10 µM. 16 h;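 active means EGFP signal decrease of at least 30% at 10 µM or well 3 SD below plate mean, unless failing retest; inactive means the rest, including hits failing retest or dose response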
PHOSPHO1 inh = PubChem AID 1565; Phosphoethanolamine/phosphocholine phosphatase (Homo sapiens), Q8TCT1; recombinant PHOSPHO1, absorbance phosphatase assay; hit rate 1.1% among 290,000; inhibition, % at 13.3 µM; in the data active means inhibition above about 60%
Target sequence (Q8TCT1 whole entry, looked up): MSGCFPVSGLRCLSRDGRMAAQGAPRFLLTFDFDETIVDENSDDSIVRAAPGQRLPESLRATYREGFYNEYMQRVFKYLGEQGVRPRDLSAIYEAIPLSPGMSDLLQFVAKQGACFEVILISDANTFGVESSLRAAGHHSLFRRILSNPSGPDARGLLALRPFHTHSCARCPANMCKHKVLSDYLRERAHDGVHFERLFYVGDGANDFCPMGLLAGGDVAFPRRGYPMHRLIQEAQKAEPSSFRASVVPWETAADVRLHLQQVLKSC
Each line names hits and unclear results; the compound was inactive in the other large screens. In the library only some 1.8% were active in any assay of this set; here they are far more common.

CCc1nc2ccc(C(=O)N3CCN(S(=O)(=O)CC)CC3)cn2c1N(C)Cc1cccs1	none (no result: SUMO HTRF inh, p-CIP stab down, PHOSPHO1 inh)
O=C1N=C(N2CCCC2)S/C1=C\c1cn[nH]c1-c1ccccc1	none (no result: NadD inh)
Cc1cccc(N2CC(C(=O)OCc3ccc([N+](=O)[O-])cc3)CC2=O)c1 (centres undefined)	PHOSPHO1 inh 60.0
CCN(CC)C(=S)SSC(=S)N(CC)CC	PHOSPHO1 inh 89
C=CCn1c(COc2ccc(Cl)cc2)nnc1SCC(=O)NCC(=O)OCC	PHOSPHO1 inh 100
CN(C)c1ccc(-c2nnc(-c3ccccc3F)o2)cc1	none
Cc1ccc(C)n1-c1ccccc1N1CCCCC1	PHOSPHO1 inh 63
CCN(CC(=O)Nc1ccccc1C(F)(F)F)C(=O)c1cc(S(=O)(=O)N2CCCCCC2)ccc1OC	none (no result: SUMO HTRF inh, p-CIP stab down, PHOSPHO1 inh)
O=C(OC1CCCCC1)c1ccc2c(c1)C1C=CCC1C(C(=O)O)N2 (centres undefined)	PHOSPHO1 inh 83 (no result: NadD inh)
COc1cc(-c2c(CCO)sc3ccccc23)cc(OC)c1OC	none (no result: SUMO HTRF inh, p-CIP stab down, PHOSPHO1 inh)
C=C1c2cc(C)ccc2NC(=O)N1c1ccc(C)cc1	PHOSPHO1 inh 73.3
CCOC(=O)N1CCN(C(=O)C2CCC(=O)N(CCCN3CCCC3=O)C2)CC1 (centres undefined)	none
CCCCCC(=O)Nc1nc(C)c(-c2csc(Nc3ccc(Cl)cc3)n2)s1	none
CC(C)C(=O)NC(c1ccc(Cl)cc1Cl)c1ccc2cccnc2c1O (centres undefined)	SUMO HTRF inh 77
CCOC(=O)N1CCN(S(=O)(=O)c2ccc(C(=O)N(CCCN(C)C)c3nc4ccc(Cl)cc4s3)cc2)CC1	PHOSPHO1 inh 62.8
O=C(CNC(=O)N1CC(=O)Nc2ccccc21)NCc1ccccc1Cl	none
CCn1c(CSc2nc3ccccc3s2)nnc1SCC(=O)c1ccc(Cl)cc1	PHOSPHO1 inh 73
O=S(=O)(/N=C(/Sc1ccccc1)c1ccccc1)c1ccccc1	PHOSPHO1 inh 100
Cc1ccc(N2C(=O)[C@@H]3[C@H](C2=O)C2c4ccccc4C=CN2[C@@H]3C(=O)c2ccco2)cc1 (some centres undefined)	PHOSPHO1 inh 73.8
O=C(c1ccc2nc(-c3ccco3)c(-c3ccco3)nc2c1)N1CCN(c2ccccc2)CC1	SUMO HTRF inh 73
CNc1n[nH]c(-c2ccccc2)n1	none (no result: SUMO HTRF inh, p-CIP stab down, PHOSPHO1 inh)
C#CCN(C[C@H]1[C@H](OC(=O)NC2CCCC2)[C@H](OC(=O)NC2CCCC2)C[C@@H](C(=O)OC)[C@H]1C(=O)OC)S(=O)(=O)c1ccc(C)cc1	none (no result: SUMO HTRF inh, p-CIP stab down, PHOSPHO1 inh)
COc1ccc(C(=O)NC(=S)NNC(=O)Cc2cccs2)cc1	PHOSPHO1 inh 100
CC1(C)CC2CC(C)(CN2C(=O)COC(=O)c2ccc(NC(=O)CC#N)cc2)C1 (centres undefined)	none (no result: SUMO HTRF inh, p-CIP stab down, PHOSPHO1 inh)
Nn1c(Cc2cccc3ccccc23)nnc1SCC(=O)NC1CCS(=O)(=O)C1 (centres undefined)	PHOSPHO1 inh 90.3
COC(=O)c1ccccc1NC(=S)NC(=O)COc1ccccc1	none
O=C1/C(=C/c2ccco2)Oc2c1ccc(O)c2CN1CCCCC1	SUMO HTRF inh 61
CC1(C(=O)CSc2nc3ccccc3[nH]2)CCC(=O)O1 (centres undefined)	none
CCn1c(-c2csc3ccccc23)n[nH]c1=S	none
Cc1ccc2[nH]c(=S)cc(C)c2c1	PHOSPHO1 inh 88.7
CCc1cc(-c2n[nH]c(=S)n2-c2ccccc2C)cs1	PHOSPHO1 inh 86
Clc1ccc2c(SCC3CO3)c3ccccc3nc2c1 (centres undefined)	none (no result: SUMO HTRF inh, p-CIP stab down, PHOSPHO1 inh)
O/C=c1\ccc2cccc3nc(C(F)(F)F)nc1c23	NadD inh 33
O=C(Nc1ccccc1)c1cc(C2CCCN(C(=O)c3ccc4c(c3)CCO4)C2)on1 (centres undefined)	none (no result: SUMO HTRF inh, p-CIP stab down, PHOSPHO1 inh)
COc1cccc(CN2CCC2(C)C(=O)NCCc2ccccn2)c1OC (centres undefined)	none (no result: SUMO HTRF inh, p-CIP stab down, PHOSPHO1 inh)
CN1CC=C2C(C#N)=C(N)C(C#N)(C#N)[C@H](c3ccoc3)[C@H]2C1	SUMO HTRF inh 88
Cc1ccc2c(CSc3nnnn3C)cc(=O)oc2c1	none
CC(=O)C1=C(C)NC(SCC(N)=O)=C(C#N)C1C (centres undefined)	PHOSPHO1 inh 88.2
O=C(OCCCOC(=O)c1cc[n+]([O-])cc1)c1cc[n+]([O-])cc1	PHOSPHO1 inh 61.6
O=C(NNC(=S)NC(=O)c1ccco1)c1ccc(F)cc1	none
Cc1cc(NC(=O)CSc2nnc(COc3ccccc3)n2Cc2ccco2)no1	none
O=C(NC1CC1)c1ccc(NC(=O)C2CCCCC2)cc1	none (no result: SUMO HTRF inh, p-CIP stab down, PHOSPHO1 inh)
Oc1c(C(Nc2ccccn2)c2ccccn2)ccc2cccnc12 (centres undefined)	none
CC1Cc2ccccc2N1C(=O)CSc1nnnn1C(C)C (centres undefined)	PHOSPHO1 inh 62
COc1ccc(/C=C/C(=O)NNC(=O)c2ccncc2)c(OC)c1	none (no result: SUMO HTRF inh, p-CIP stab down, PHOSPHO1 inh)
CCCCC(=O)N(C)c1c(CC)nc2c(OCC(=O)c3ccc(Cl)cc3Cl)cccn12	none (no result: SUMO HTRF inh, p-CIP stab down, PHOSPHO1 inh)
CCn1c(-c2ccccc2O)n[nH]c1=S	PHOSPHO1 inh 64.6
O=C(Nc1cccc(-c2csc(Nc3ccc(Cl)cc3)n2)c1)c1cccc(C(F)(F)F)c1	none
CSc1ccc(/C=C/C(=O)OCC(=O)NC2CCCCCC2)cc1	none (no result: SUMO HTRF inh, p-CIP stab down, PHOSPHO1 inh)
O=C1C(=Cc2cn(-c3ccccc3)nc2-c2ccc(OCc3ccccc3)cc2)SC(=S)N1CCS(=O)(=O)O	NadD inh 49.5 (no result: SUMO HTRF inh, p-CIP stab down, PHOSPHO1 inh)
Cn1c(N)nc(N)c(NC=O)c1=O	none (no result: SUMO HTRF inh, p-CIP stab down, PHOSPHO1 inh)
CCCc1cc(-c2n[nH]c(=S)n2C(C)c2ccccc2)cs1 (centres undefined)	PHOSPHO1 inh 83
O=C(Nc1ccc(F)cc1F)N1CCN(CCc2ccccc2)CC1	PHOSPHO1 inh 67.6
CCn1c(CSc2nc3ccccc3s2)nnc1SCC(=O)c1ccc(O)c(O)c1	PHOSPHO1 inh 86
CN(C)c1ccc(CC(=O)N2CCCC(c3cc(C(=O)Nc4ccc(C(C)(C)C)cc4)no3)C2)cc1 (centres undefined)	none (no result: SUMO HTRF inh, p-CIP stab down, PHOSPHO1 inh)
CCOc1cc(CN2CCC(N3CCC(C(=O)NC4CC4)CC3)CC2)ccc1O	none (no result: SUMO HTRF inh, p-CIP stab down, PHOSPHO1 inh)
O=C1NC[C@H](Cc2ccc(O)cc2)N(CCc2cccc(F)c2)C1=O	none (no result: SUMO HTRF inh, p-CIP stab down, PHOSPHO1 inh)
C/C(=N\NC(=O)c1cc(C)oc1C)c1ccc2ccccc2c1	none
CC1C(=O)N(Cc2cn(Cc3ccco3)nn2)CCS(=O)(=O)N1Cc1ccc(-c2ccccc2C(F)(F)F)cc1 (centres undefined)	none (no result: SUMO HTRF inh, p-CIP stab down, PHOSPHO1 inh)
CCOC(=O)Cn1c2ccccc2c2nc3ccccc3nc21	SUMO HTRF inh 94.0
CC(C)(C)NC(=O)C(c1ccc(O)cc1)N(Cc1ccc2c(c1)OCO2)C(=O)CCl (centres undefined)	none (no result: SUMO HTRF inh, p-CIP stab down, PHOSPHO1 inh)
C[C@H]1CN([C@@H](C)CO)C(=O)CCCn2cc(nn2)CO[C@@H]1CN(C)C(=O)CCC(F)(F)F	none (no result: SUMO HTRF inh, p-CIP stab down, PHOSPHO1 inh)
COc1ccc(/C=C2\SC(=S)N(CCCC(=O)NNC(=O)c3ccccc3O)C2=O)cc1	NadD inh 38
CCn1cc(CN2CCc3c([nH]c4ccccc34)C2c2cccc(O)c2)c(C)n1 (centres undefined)	PHOSPHO1 inh 63.7

Screening data deposited in PubChem by Sanford-Burnham Center for Chemical Genomics.
